Values joined by “and” are separate entries in the source; they are usually repeats but may differ in a detail not shown here. Identical values can stand only once. Counter-ions that a name gives are not always drawn. ± gives the standard deviation of the averaged measurements.
Legend:
Molm13 = assay: cell viability relative to DMSO control (bortezomib = 0%); higher = less growth inhibition; conditions: 10 nM; 72 h
Method in brief: (§1)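 Acute myeloid leukemia cells, 1000 per well in 50 µL, were incubated for 72 h on 384-well plates with 679 approved and investigational compounds, each at a single 10 nM dose. Viability was read by CellTiter-Glo luminescence. Values were expressed as percentages through per-plate linear regression against DMSO-treated (100%) and positive-control-treated (0%) cells.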

Mv4-11 = assay: as above; conditions: 10 nM; 72 h
Method in brief: as §1

Row | Structure (SMILES) | cell viability (Molm13) | cell viability (Mv4-11)
1 | c1ccc(-c2[nH]ncc2-c2ccnc3ccccc23)nc1 | 102% and 105% | 111% and 113%
2 | Cc1ccc(S(=O)(=O)/C=C/C#N)cc1 | 87.5 ± 24% | 98.8 ± 3.1%
3 | CCCN(CCC)C(=O)C(CCC(=O)O)NC(=O)c1ccccc1 (stereo not drawn) [Proglumide] | 100 ± 3% | 106 ± 24%
4 | O=c1c(-c2ccc(O)cc2)coc2cc(O)cc(O)c12 [Genistein] | 104 ± 4.5% | 122 ± 24%
5 | COCCN1CCN(Cc2ccc(-c3n[nH]c4c3C(=O)c3c(NC(=O)NN5CCOCC5)cccc3-4)cc2)CC1 | 70.99 ± 0.17% | 55.6 ± 8.7%
6 | c1cc(-c2cnn3cc(-c4ccc(OCCN5CCCCC5)cc4)cnc23)ccn1 | 95.5 ± 6% | 117 ± 10%
7 | COc1ccc(-c2cnc3c(-c4cccc5ncccc45)cnn3c2)cc1 | 103 ± 12% | 103 ± 1.6%
8 | Cc1cnc(Nc2ccc(OCCN3CCCC3)cc2)nc1Nc1cccc(S(=O)(=O)NC(C)(C)C)c1 | 86.3 ± 1.3% | 92.97 ± 0.82%
9 | Cc1ccc(S(=O)(=O)NC(=O)NN2CC3CCCC3C2)cc1 (stereo not drawn) [Gliclazide] | 98.5 ± 5.5% | 113 ± 6.1%
10 | C=CC(=O)Nc1cc(Nc2nccc(-c3cn(C)c4ccccc34)n2)c(OC)cc1N(C)CCN(C)C [AZD-9291 mesylate] | 102 ± 5.5% | 94.8 ± 6.1%
11 | CCN1CCN(c2ccc(Nc3cc(N(C)C(=O)Nc4c(Cl)c(OC)cc(OC)c4Cl)ncn3)cc2)CC1 | 110 ± 17% | 106 ± 16%
12 | CN(C)C(=O)c1cc2cnc(Nc3ccc(N4CCNCC4)cn3)nc2n1C1CCCC1 | 113 ± 12% | 113 ± 12%
13 | CC(C)n1cnc2c(NCc3ccccc3)nc(NCCCO)nc21 [Bohemine] | 95.3 ± 4.3% | 103 ± 13%
14 | CNC(=O)c1cc(Oc2ccc(NC(=O)Nc3ccc(Cl)c(C(F)(F)F)c3)cc2)ccn1 | 45 ± 3.3% | 45.2 ± 5.3%
